# Source: PubChem
# Rac1 mut GTP: GTP binding modulators of activated mutant Rac1, primary screen, biochemical, bead-based flow cytometry, multiplex, fluorescent GTP; Ras-related C3 botulinum toxin substrate 1 (Homo sapiens), P63000; percent activity (GTP binding), % at 10 µM; GST-Rac1 activated beads; actives lie on both sides; 100% means binding = to untreated wells; actives 0.11% (n = 190,000); AID 764, 2007;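 active = GTP binding at least 20 percentage points away from the 100% baseline, in either direction, so actives lie on both sides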
# HRas wt GTP: modulators of GTP binding to HRas wildtype, primary screen, biochemical, bead-based flow cytometry, multiplex. actives 0.14% (n = 190,000). AID 759, 2007. GTP binding activity, % at 10 µM. GST-Ras wt beads, Bodipy-FL-GTP binding; actives lie on both sides;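 active = GTP binding activity at least 20% away from the 100% baseline, either lowered as inhibitor or raised as activator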
# Target sequence (P01112 whole entry, looked up): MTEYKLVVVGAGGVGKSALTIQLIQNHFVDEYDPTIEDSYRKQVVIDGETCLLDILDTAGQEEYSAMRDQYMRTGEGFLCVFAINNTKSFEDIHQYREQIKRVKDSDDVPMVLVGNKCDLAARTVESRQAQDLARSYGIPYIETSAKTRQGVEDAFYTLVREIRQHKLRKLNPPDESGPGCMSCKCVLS
# Cdc42 wt: modulators of GTP binding to wildtype Cdc42, primary screen, biochemical, multiplex bead flow cytometry, Bodipy-GTP; Cell division control protein 42 homolog (Homo sapiens), P60953; GST-Cdc42 beads; actives lie on both sides; percent activity (GTP binding), % at 10 µM; actives 0.2% (n = 190,000);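 active = percent activity GTP binding at least 20 points away from the 100% baseline, either down as inhibitor or up as activator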;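 note: median bead fluorescence of bound Bodipy-FL-GTP at 100 nM; below 100% means less GTP binding so inhibitor and above means activator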
# Target sequence (P60953 whole entry, looked up): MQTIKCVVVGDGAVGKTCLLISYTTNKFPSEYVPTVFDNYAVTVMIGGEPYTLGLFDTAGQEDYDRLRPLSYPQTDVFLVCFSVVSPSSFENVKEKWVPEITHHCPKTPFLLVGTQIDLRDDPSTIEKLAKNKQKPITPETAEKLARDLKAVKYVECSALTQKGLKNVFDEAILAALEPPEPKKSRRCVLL
# Rab2A wt mod: modulators of GTP binding to Rab2A wildtype, primary screen, biochemical, dog, bead-based flow cytometry, multiplex. Ras-related protein Rab-2A (Canis lupus familiaris), P61105. GST-Rab2 wt beads, Bodipy-GTP binding. actives 0.19% (n = 190,000). GTP binding activity, % at 10 µM. AID 760, 2007;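 active = GTP binding activity at least 20 points away from 100%, either lowered or raised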
# Rac1 wt GTP bind: wildtype Rac1 GTP binding modulators, primary screen, biochemical, GST-Rac1 beads, flow cytometry, multiplex; fluorescent GTP binding; actives lie on both sides; 0 = cold GTP competed, 100 = untreated; GTP binding activity (% of control), % at 10 µM; actives 0.27% (n = 190,000);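 active = GTP binding activity at least 20 points away from the 100% control level, either lower or higher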
# Rab7 wt GTP bind: modulators of GTP binding to Rab7, primary screen, biochemical, wildtype, multiplex bead flow cytometry. GTP binding activity (percent of control), % at 10 µM. actives 0.055% (n = 190,000). GST-Rab7 beads, fluorescent GTP binding; actives lie on both sides; untreated = 100%, excess cold GTP = 0%. Rab7 GTPase wild type (dog), Bodipy-FL-GTP binding;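 active = fluorescent GTP binding to Rab7 beads changed by at least 20 points from the 100% baseline, either direction, mostly lower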;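 note: median green fluorescence of bound Bodipy-FL-GTP per Rab7 bead population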
# A number is an active result; n = inactive; [ ] = remark or other dose. The list is not random: actives were taken first. Their share in the collection is about 0.38%.
SMILES,Rac1 mut GTP,HRas wt GTP,Cdc42 wt,Rab2A wt mod,Rac1 wt GTP bind,Rab7 wt GTP bind
CCO[C@@H]1OC(C(=O)NCc2ccccc2)=C[C@H](C2CCCCC2)[C@H]1CCCO,n,n,n,n,n,n
COc1ccccc1/C=C/C(=O)NNC(=O)c1cccs1,n,n,n,n,n,n
Cc1c(NS(=O)(=O)c2ccc3c(c2)n(C)c(=O)n3C)c(=O)n(-c2ccccc2)n1C,n,n,n,n,n,n
COCCNC(=S)Nc1cc(OC)c(OC)cc1C#N,n,67.0,60.0,59.0,57.0,n
CC1CCN(c2ncccc2C(=O)O)CC1,129.0[activator],128.0[activator],141.0[activator],130.0[activator],156.0[activator],125.0[activator]
COc1ccc(CS(=O)c2nc(C)cc(C)c2S(C)(=O)=O)cc1 (centres undefined),n,n,n,n,n,n
COc1cccc(C2SCC(=O)N2c2ccc(Br)cc2)c1OC (centres undefined),n,n,n,n,n,n
CCOC(=O)NC(=O)CSc1nnc(C2CC2)n1Cc1ccco1,n,n,n,n,n,n
O=C(NCc1ccccc1Cl)C1CCC(CNc2nc(=S)[nH]c3ccccc23)CC1 (centres undefined),n,n,n,n,78,n
CCCc1cc(NCC2CCCO2)n2c(nc3ccccc32)c1C#N (centres undefined),n,n,n,n,n,n
O=C(O)CCN1C(=O)/C(=C\c2ccc(-c3nc4ccccc4s3)o2)SC1=S,71,74,69,66,67,74
O=C1c2ccccc2-c2onc3ccc(Oc4ccccc4)c1c23,68,n,78,79,79,n
Cc1ccc(C(=O)N2C(CC(=O)Nc3ccc(Cl)cc3)C(=O)NC3CCCCC32)cc1 (centres undefined),n,n,n,n,n,n
O=c1[nH]c(N/N=C\c2ccc3c(c2)OCO3)nc2ccccc12,n,80,78,77,67,n
COc1ccc(-c2nnc3n2N=C(C)CS3)cc1OC,n,n,n,n,n,n
Cc1ccc(Nc2c(F)c(F)c(F)c(F)c2C(=O)O)cc1,130[activator],n,128[activator],127[activator],141[activator],n
Cc1cccn2c(CNCC3(c4ccccc4)CCCC3)c(C(=O)N3CCOCC3)nc12,n,n,n,n,n,n
O=C(NCCO)C(O)C(O)C(=O)NCCO (centres undefined),n,n,n,n,n,n
CCC(Sc1nc(-c2ccccc2)cc(=O)[nH]1)C(=O)O (centres undefined),n,n,n,n,n,n
COc1cc(NS(=O)(=O)c2ccc(Nc3nc(-c4ccccc4)cs3)cc2)nc(OC)n1,n,79.0,71.0,77.0,73.0,n
O=C(Cn1cnc2c(nnn2Cc2ccccc2)c1=O)NCC1CCCO1 (centres undefined),n,n,n,n,n,n
Cc1cc(C)c(C)c(C(=O)c2ccccc2C(=O)O)c1C,129[activator],120[activator],132[activator],123[activator],150[activator],n
Cc1cc2ncn(CCC(=O)NC(C)(C)C)c2cc1C,n,n,n,n,77,n
Cc1ccc(C(=O)c2ccccc2C(=O)O)cc1C,132[activator],123[activator],135[activator],124[activator],150[activator],n
COc1ccc(N2CCN(C(=O)COc3ncnc4ccccc34)CC2)cc1,n,n,n,n,n,n
COc1cccc(C2CC(c3ccccc3OC)n3ncnc3N2)c1 (centres undefined),n,n,n,n,n,n
O=C(C#Cc1ccccc1)c1cccc([N+](=O)[O-])c1,71.0,n,74.0,n,n,n
CC(C)(C)NC(=O)CCN(/N=C/c1ccc([N+](=O)[O-])o1)C1=NS(=O)(=O)c2ccccc21,59,42,56,45,50,72
